Measurements taken from PubChem BioAssay (NCI).
About 79,000 compounds went through this panel and 15% of them were active in at least one assay; those are over-represented in the sample as a whole. Unmarked numbers belong to inactive results. Activity calls are given as the source filed them. No stated cut-off is given here; in the data, active means growth inhibition above about 70%; inactive means the rest.

Columns and labels:
[1] = NCI Yeast Anticancer Drug Screen. Data for the rad50 strain (AID 155);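 further: 0% = growth of vehicle-only cultures of the same strain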; conditions: S. cerevisiae rad50 strain growth inhibition; at 50.0 µM; stronger effect = higher value
Outline: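 Vehicle-treated cultures provide the reference for the growth inhibition reported for compound-exposed, repair-deficient yeast.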

[2] = NCI Yeast Anticancer Drug Screen. Data for the mec2-1 strain (AID 157); conditions: S. cerevisiae mec2-1 strain, at 50.0 µM, stronger effect = higher value
Outline: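 Strain: mec2-1 (DNA repair/cell cycle alteration). Compound exposure, then growth measured; inhibition expressed relative to vehicle.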

[3] = NCI Yeast Anticancer Drug Screen. Data for the sgs1 mgt1 strain (AID 161);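 further: 0% = growth of cultures given vehicle only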; conditions: S. cerevisiae sgs1 mgt1 strain, at 50.0 µM, stronger effect = higher value
Outline: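 Mutant yeast exposed to compound; growth scored against vehicle-only wells.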

[4] = NCI Yeast Anticancer Drug Screen. Data for the cln2 rad14 strain (AID 165);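 further: 0% = growth equal to vehicle treated cultures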; conditions: S. cerevisiae cln2 rad14 strain, at 50.0 µM, stronger effect = higher value
Outline: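 Compounds are applied to the cln2 rad14 yeast strain, and growth is then compared with that of vehicle-treated cultures to give inhibition.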

[5] = NCI Yeast Anticancer Drug Screen. Data for the bub3 strain (AID 167); conditions: S. cerevisiae bub3 mutant strain, at 50.0 µM, stronger effect = higher value
Outline: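 Mutant yeast screening strain plus compound; vehicle-treated cultures serve as the 0% inhibition reference.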

[6] = NCI Yeast Anticancer Drug Screen. Data for the mlh1 rad18 strain (AID 175); conditions: S. cerevisiae mlh1 rad18 strain growth inhibition; at 50.0 µM; stronger effect = higher value
Outline: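 Read-out is yeast growth inhibition, calculated against vehicle-only controls. The compound was applied to a strain engineered with DNA damage repair alterations.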

SMILES	growth inhibition [1]	growth inhibition [2]	growth inhibition [3]	growth inhibition [4]	growth inhibition [5]	growth inhibition [6]
CC1CC(C#N)=C(NC#N)NC1=O (configuration not stated)	-0.5%	12.4%	19.2%	5.55%	-0.75%	9.4%
Oc1ccc([C@H]2Oc3c(c(O)cc4c3C3c5c(O)cc(O)cc5OC(c5ccc(O)cc5)(O4)[C@H]3O)CC2O)cc1 (some centres not stated)	1.85%	-4.6%	-20.9%	-4.65%	-7%	-5.75%
O=c1c2ccccc2n2c(-c3ccccc3O)nnc2n1-c1ccccc1	6.5%	14.8%	35.1%	26.2%	6.6%	18.2%
NC(=O)c1ccc(Cl)cc1C(N)=O	-6.55%	17.9%	7.1%	-24.1%	-0.05%	-2.25%
CN1CCN(CCCN2CC(=O)N3Cc4ccccc4CN3C(=O)C2)CC1	-26.6%	-1.35%	-9.45%	1%	5.15%	-3%
CC(=O)OCC1OC(OCCCc2ccccc2)C(OC(C)=O)C(OC(C)=O)C1OC(C)=O (configuration not stated)	21%	5.5%	6.45%	-47.9%	-65.9%	24.9%
CC(C(=O)O)C(NC(=O)c1ccccc1)C(=O)O (configuration not stated)	11.5%	5.35%	0.2%	16%	4.4%	13.4%
COc1ccc(C2C(C(=O)NCc3ccccc3)=C(C)NC(C)=C2C(=O)NCc2ccccc2)cc1OC	-1.8%	-4.5%	-23.6%	8.4%	3.35%	16.9%
Nc1ccc(C(=O)c2ccccc2)cc1	33.2%	13.9%	25.4%	-8.55%	-1.55%	4.9%
C[n+]1c2ccccc2c(CNC(CCC(N)=O)C(=O)O)c2ccccc21 (configuration not stated)	83.3% (active)	87.4% (active)	80.6% (active)	61.8%	73.3% (active)	87.8% (active)
CNC(=O)/C=C/C1=CN2C(=O)c3ccc(C)c(O)c3NC(OC)C2C1 (configuration not stated)	91.5% (active)	93.7% (active)	93% (active)	92.6% (active)	92.3% (active)	89.2% (active)
O=C(COc1ccc(Cl)cc1Cl)Nc1c(Cl)cc(Cl)cc1Cl	6.7%	7.6%	-6.45%	2%	-4.8%	19.6%
Cc1ccc2c(c1)C(C)CC2(C)C (configuration not stated)	1.8%	-6.55%	-4.6%	3.65%	8.95%	2.15%
COc1cccc2cc[nH]c12	0.2%	11.2%	-9.2%	10.8%	7.7%	8.6%
O=C(NN1C(=O)CS(=O)(=O)C1c1ccc(C(F)(F)F)cc1)c1ccncc1 (configuration not stated)	-10.7%	2.2%	5.8%	8.8%	1.05%	7.75%
CCOC(=O)NC	14.4%	1.6%	-19.6%	3.85%	-1%	9.8%
C/C(=N\N=C(/C)c1ccc(Br)s1)c1ccc(Br)s1	-42.5%	-35%	-23.7%	-18.3%	-12.8%	-28.1%
CP(=O)(c1ccccc1)c1ccccc1OCCCOCCCOc1ccccc1P(C)(=O)c1ccccc1 (configuration not stated)	-4.8%	3.4%	0.45%	8.1%	-3.55%	-10.6%
Cc1ccc(S(=O)(=O)CCOC(=O)Nc2ccccc2)cc1	2.5%	12.6%	1.7%	-12.4%	-14.6%	11.5%
Nc1nc(SCCc2ccccc2)nc2nc3c(c(-c4ccccc4)c12)CCCC3	-23.3%	-10.6%	-3.2%	2.35%	0.05%	5.1%
c1ccc(CSCCc2ccncc2)cc1	16.4%	-13.6%	-21.1%	-3.2%	-3.55%	20.2%

SMILES	growth inhibition [1]	growth inhibition [2]	growth inhibition [3]	growth inhibition [4]	growth inhibition [5]	growth inhibition [6]
COc1ccc(OC(=O)Nc2cccc(C(C)=O)c2)cc1	8.35%	42.3%	9.9%	1.8%	22.1%	3.15%
COc1cccc(OC)c1OCC1CO1 (configuration not stated)	6.95%	9.8%	0.2%	-14.4%	2.3%	9.95%
O=C(Nc1ccc(Cl)cc1)Nc1nnc(-c2ccccc2Br)o1	15.6%	18.6%	19.2%	-15.4%	-22.6%	8.3%
CCN=C(N)CSS(=O)(=O)O	-1.9%	-28.1%	-32.8%	-4.6%	-22%	-16.7%
CC(c1ccccc1)C(OCc1ccccc1)OCc1ccccc1 (configuration not stated)	-17.1%	9.15%	4.55%	-36.5%	22.6%	1.2%
CCCCCCCCN(C)/N=N/c1nc[nH]c1C(N)=O	20.7%	-4.7%	15.1%	17.6%	17.8%	24.4%
NC(=O)C1=NNc2ccccc2C(=O)N1c1ccccc1	8.3%	-10.2%	-20.1%	9.9%	6.9%	2.55%
Nc1ccc2c(c1)C(=O)N(OS(=O)(=O)c1ccccc1)C2=O	55%	39%	41.2%	41%	35%	47.2%
Clc1ccc(/C=C2\c3ccccc3-c3nc4ccccc4nc32)cc1	-6.7%	-8.05%	-8.65%	-13.4%	-8.25%	-21.9%
COc1cccc(-n2cnc3c(=S)nc[nH]c32)c1	4.2%	-9.3%	9.7%	-41.6%	-4.85%	1.9%
Cc1cccc(NC(=O)c2c(Br)c(Br)c(Br)c(Br)c2C(=O)O)c1C	26.9%	-18%	12.7%	2.85%	5.4%	-4.3%
CCn1c2ccccc2c2cc(/C=N/N=C/c3ccc4c(c3)c3ccccc3n4CC)ccc21	-17.8%	5.15%	-11.6%	-13.7%	-1.8%	-18.9%
CCOC(=O)[C@H]1Nc2ccc(Cl)cc2[C@H]2OCC[C@@H]12	5.5%	-10.9%	-2.4%	23.8%	3.15%	-0.7%
CC1(C)CCC2(C)CC=C3C(C)(CCC4C3(C)CCC3C(C)(C)C(O)CCC43C)C2C1 (configuration not stated)	0.9%	-4.2%	-23.2%	-10.3%	-18%	-10.4%
CC(C)(C)C1(C#N)C(=O)N(c2ccc(Cl)cc2)C12c1ccccc1-c1ccccc12 (configuration not stated)	4.55%	9.55%	6.45%	19.2%	-4.5%	20.4%
COC(=O)[C@]1(C)CCC[C@]2(C)c3cc(Br)c(C(C)C)cc3CC[C@H]12	-18.6%	-9.25%	-6.3%	-44.5%	-4.55%	-1.8%
CCOC(=O)C(NNc1ccccc1)C(=O)C(F)(F)F (configuration not stated)	10.9%	3.2%	-9.3%	-18.8%	1.35%	18.6%
C=C1C(C(=O)O)C1C(=O)O (configuration not stated)	4.2%	-11.8%	20.4%	3.6%	2.9%	-2.25%
COc1ccc(-n2c(C)nc3c(cnn3C3OC(CO)C(O)C3O)c2=O)cc1 (configuration not stated)	16.2%	-5.6%	-15.1%	-4.15%	-1.9%	11.2%
COc1ccc2c(=O)c(O)c(-c3ccccc3)oc2c1	22.8%	-18.9%	42.5%	10.4%	15.2%	8.25%
S=C(Sc1nc2ccccc2s1)Sc1nc2ccccc2s1	72% (active)	91.1% (active)	95% (active)	85.5% (active)	97.5% (active)	90.7% (active)
